Reference: PubChem BioAssay AID602291 (National Center for Advancing Translational Sciences (NCATS), 2012)
Activity calls are given as the source filed them.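 The calls were made as follows: active = cells show a rise in impedance after compound treatment, with no numeric cutoff stated; inactive = no rise in impedance seen.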

The compounds below were run against Relaxin receptor 1 (Homo sapiens) (UniProt Q9HBX9) (assay: qHTS Assay for Agonists of the Relaxin Receptor RXFP1: Cell Impedance). Settings: HEK293-RXFP1 cell impedance, xCELLigence, 500 nM time course; at 0.5 µM; stronger effect = higher value.
Description: The relaxin hormone is involved in the variety of biological functions in normal tissues and diseases. The role of relaxin is well-established in female reproduction and parturition, mammary gland and endometrial development, maintenance of myometrial quiescence during pregnancy. Relaxin signaling through its G protein-coupled receptor (GPCR) RXFP1 results in ECM remodeling through regulation of collagen deposition, cell invasiveness, proliferation and overall tissue homeostasis. […] Recombinant human relaxin (rhRlx) is currently being tested in clinical trials as a protective agent in congestive heart failure, in treating severe preeclampsia, and as an anti-fibrotic agent in systemic sclerosis.
Upon relaxin binding RXFP1 activation leads to the activation of adenylate cyclase (AC) via Gs. cAMP will activate PKA, which phosphorylates many signaling proteins. Thus, detection of cAMP increase is an easy and reliable indication of relaxin receptor activation. To screen for agonists of the relaxin receptor, a HEK293T cell line stably transfected with RXFP1 was used. RXFP1 activation was assayed by changes in cAMP levels as detected with a time-resolved fluorescence energy transfer (TR-FRET) cAMP detection kit.
After the primary screen and rounds of SAR, a probe and analog were identified. It was previously shown that relaxin increases cell impedance in RXFP1 transfected cells. A cell line stably transfected with RXFP1 receptor HEK293-RXFP1 was used for cell impedance assay to confirm relaxin-like properties of the compounds.
NIH Chemical Genomics Center [NCGC]
NIH Molecular Libraries Probe Production Centers Network [MLPCN]
Assay Submitter (PI): Alexander Agoulnik
To equilibrate the plates, 100 microL of test media (DMEM, 1% FBS, 1x Pen/Strep) was added to each well of E Plate 16 (Roche Diagnostics, Indianapolis, IN) and the plate was incubated at room temperature for 30 minutes at which point baseline impedance was measures. Then 20,000 HEK293-RXFP1 cell or HEK293 cells (parental control cell line) were added per well in a volume of 100 microL test media and allowed to sediment at room temperature for 30 minutes. The plate was placed into xCELLigence RTCA DP Instrument in the CO2 incubator overnight to allow the cells to attach. Relaxin (10 ng/mL), vehicle, or compounds 500 nM were added to the wells and the cellular impedance was measured every 10-30 seconds for 1 hour.

Chain of Relaxin receptor 1 (Homo sapiens) (Q9HBX9 whole entry, looked up): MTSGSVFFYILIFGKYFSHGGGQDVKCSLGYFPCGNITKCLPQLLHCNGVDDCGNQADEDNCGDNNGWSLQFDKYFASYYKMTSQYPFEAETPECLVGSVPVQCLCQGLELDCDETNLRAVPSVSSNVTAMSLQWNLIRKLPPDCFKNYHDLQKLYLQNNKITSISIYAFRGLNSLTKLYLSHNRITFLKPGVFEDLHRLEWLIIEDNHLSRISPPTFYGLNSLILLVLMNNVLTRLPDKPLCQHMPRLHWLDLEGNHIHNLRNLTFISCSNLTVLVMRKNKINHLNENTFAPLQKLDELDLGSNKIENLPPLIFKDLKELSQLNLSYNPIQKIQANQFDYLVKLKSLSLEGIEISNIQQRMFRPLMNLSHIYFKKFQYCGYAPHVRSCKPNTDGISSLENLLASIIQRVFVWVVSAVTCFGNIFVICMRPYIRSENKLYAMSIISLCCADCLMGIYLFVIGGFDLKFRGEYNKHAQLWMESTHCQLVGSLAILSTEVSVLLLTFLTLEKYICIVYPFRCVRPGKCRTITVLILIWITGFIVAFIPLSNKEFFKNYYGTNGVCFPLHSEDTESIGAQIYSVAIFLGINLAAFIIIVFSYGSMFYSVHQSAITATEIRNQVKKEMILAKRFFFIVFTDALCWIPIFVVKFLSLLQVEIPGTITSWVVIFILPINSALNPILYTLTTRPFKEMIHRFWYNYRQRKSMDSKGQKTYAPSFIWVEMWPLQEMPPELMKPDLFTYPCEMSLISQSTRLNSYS

Impedance increase (% of relaxin), active:
CCOc1ccccc1C(=O)Nc1ccccc1C(=O)Nc1cccc(C(F)(F)F)c1 67%
CCOc1ccccc1C(=O)Nc1ccccc1C(=O)Nc1cccc(S(=O)(=O)C(F)(F)F)c1 31.2%
CCCCOc1ccccc1C(=O)Nc1ccccc1C(=O)Nc1cccc(S(=O)(=O)C(F)(F)F)c1 39.5%
CC(C)Oc1ccccc1C(=O)Nc1ccccc1C(=O)Nc1cccc(S(=O)(=O)C(F)(F)F)c1 46.7%
